Values joined by “and” are separate entries in the source; they are usually repeats but may differ in a detail not shown here. Equal entries are not always repeated. Structures can show the parent of a compound that is named as a salt.
What was measured:
Experiment in all cases: cell viability relative to vehicle control; higher = less cytotoxic
Settings in all cases: 10 µM
K562 = test system: K562
Outline: (§1)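 Screening covered the Selleck bioactive, kinase and epigenetic probe libraries, less identity-inconsistent compounds, on CRISPR-edited mutant clones and isogenic wild-type clones of four leukaemia lines. Cells, at 2000 per well in 50 µL medium, received a single 10 µM acoustically dispensed dose. After 48 h the supernatant was removed and CellTiter-Glo luminescence was read. Viability was analysed in Genedata Screener as percent of the on-plate vehicle control.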

MARIMO = test system: MARIMO
Outline: as §1

MOLM14 = test system: MOLM14
Outline: as §1

OCI-AML2 = test system: OCI-AML2
Outline: as §1

SMILES | cell viability (K562; SRSF2 genotype: SRSF2 P95H/wt) | cell viability (K562; SRSF2 genotype: SRSF2 wt/wt) [%] | cell viability (MARIMO; SRSF2 genotype: SRSF2 P95H/wt) [%] | cell viability (MARIMO; SRSF2 genotype: SRSF2 wt/wt) [%] | cell viability (MOLM14; SRSF2 genotype: SRSF2 P95H/wt) [%] | cell viability (MOLM14; SRSF2 genotype: SRSF2 wt/wt) [%] | cell viability (OCI-AML2; SRSF2 genotype: P95H/wt) [%] | cell viability (OCI-AML2; SRSF2 genotype: wt/wt) [%]
Nc1c(Br)cc(Br)cc1CN[C@H]1CC[C@H](O)CC1 [Ambroxol HCl] | 103% and 109% | 105 | 106 | 102 | 101 | 107 | 104 | 101
CCCOc1ccc2[nH]c(NC(=O)OC)nc2c1 [Oxibendazole] | 15.3% and 34.8% | 28 | 6.59 | 7.72 | 10.9 | 3.24 | 4.68 | 8.07
Cc1cc(/N=N/c2ccc(S(=O)(=O)Nc3ccccn3)cc2)c(N)cc1O | 76.8% and 80.2% | 79.7 | 56.9 | 53.3 | 36.3 | 34.8 | 26.2 | 48.7
C[C@]1(O)C[C@@H](O)[C@@H]2C=CO[C@@H](O[C@@H]3O[C@H](CO)[C@@H](O)[C@H](O)[C@H]3O)[C@@H]21 [Leonuride] | 105% and 99.7% | 106 | 101 | 94.9 | 102 | 101 | 102 | 102
CCCCCCCCCCC[C@@H](C[C@@H]1OC(=O)[C@H]1CCCCCC)OC(=O)[C@H](CC(C)C)NC=O [Orlistat (Alli, Xenical)] | 75.8% and 85.2% | 76.8 | 41.8 | 64.9 | 75.3 | 73.4 | 49.6 | 86.8
COC(=O)c1ccc2c(c1)[nH]c1ncnc(NCCCN3CCCCC3)c12 | 78.5% and 68.9% | 73.5 | 49.9 | 49 | 23.7 | 15.7 | 24.2 | 31
CCCCCCCC/C=C\CCCCCCCCCCCC(=O)O [Erucic acid] | 99.7% and 96.1% | 103 | 101 | 107 | 104 | 107 | 100 | 110
CC(=O)[C@@]1(O)CC[C@H]2[C@@H]3C[C@H](C)C4=CC(=O)CC[C@]4(C)[C@H]3CC[C@@]21C [Medroxyprogesterone] | 97.3% and 90.1% | 91.8 | 74 | 92.8 | 103 | 100 | 103 | 104
NCCCCCC(=O)O | 99% and 100% | 99.6 | 101 | 98.5 | 103 | 105 | 113 | 99
CC(C)(O[C@@H]1O[C@H](CO)[C@@H](O)[C@H](O)[C@H]1O)[C@H]1Cc2cc3ccc(=O)oc3cc2O1 [Nodakenin] | 101% and 107% | 109 | 98.7 | 101 | 110 | 100 | 106 | 103
NC1(C(=O)N[C@@H](CCO)c2ccc(Cl)cc2)CCN(c2ncnc3[nH]ccc23)CC1 | 82.6% and 83.6% | 79 | 66.6 | 67.1 | 28.5 | 33.3 | 59.8 | 55.8
CC1(C)CCC(CN2CCN(c3ccc(C(=O)NS(=O)(=O)c4ccc(NCC5CCOCC5)c([N+](=O)[O-])c4)c(Oc4cnc5[nH]ccc5c4)c3)CC2)=C(c2ccc(Cl)cc2)C1 [Venetoclax (ABT-199, GDC-0199)] | 79% and 81.2% | 76 | 0.58 | 6.31 | 1.63 | 7.23 | 1.25 | 10.2
O=c1c(O)c(-c2ccc(O)c(O)c2)oc2cc(O)cc(O)c12 [Quercetin (Sophoretin)] | 97.3% and 89.3% | 91.5 | 93.9 | 93.6 | 98.3 | 97.5 | 93.8 | 81.5
COC(=O)C1=C(C)NC(C)=C(C(=O)OC2CCCN(Cc3ccccc3)C2)C1c1cccc([N+](=O)[O-])c1 (stereo unspecified) [Benidipine hydrochloride] | 77.9% and 79.1% | 71.8 | 76.6 | 84.7 | 86.3 | 79.2 | 81.5 | 85.9
CCN(CC)CCNC(=O)c1c(C)[nH]c(/C=C2\C(=O)Nc3ccc(F)cc32)c1C [Sunitinib Malate] | 17.8% and 22.7% | 12.7 | 18.5 | 19.4 | 0.31 | 0.38 | 0.42 | 1.47
COc1ccc(Oc2cc(NCCC(F)(F)F)c3ncc(-c4ccc(C(=O)NC5CC5)c(C)c4)n3n2)c(F)c1F | 103% and 102% | 108 | 67.6 | 77.1 | 58.9 | 42.6 | 71.4 | 72.9
CC(C)=CCOc1ccc(/C=C/C(=O)c2ccc(OCC=C(C)C)cc2OCC(=O)O)cc1 [Sofalcone] | 100% and 101% | 107 | 105 | 101 | 84.9 | 94.5 | 106 | 118
Cn1c(=O)c2c(ncn2CC(O)CO)n(C)c1=O (stereo unspecified) [Dyphylline (Dilor)] | 101% and 102% | 100 | 94.9 | 105 | 97.8 | 101 | 95 | 102
CCn1c(N)c(C(=O)NC)c(=O)c2ccc(C#CC(C)(O)COC)nc21 (stereo unspecified) | 105% and 99.5% | 97.9 | 87.4 | 93.7 | 48.1 | 55.5 | 64.6 | 64.6
CCCCNc1ncc2c(-c3ccc(CN4CCN(C)CC4)cc3)cn([C@H]3CC[C@H](O)CC3)c2n1 | 5.45% and 6.26% | 6.13 | 8.07 | 5.67 | 0.26 | 0.23 | 1.56 | 5.54
OC[C@H]1O[C@@H](c2ccc(Cl)c(Cc3ccc(O[C@H]4CCOC4)cc3)c2)[C@H](O)[C@@H](O)[C@@H]1O | 89.6% and 87.1% | 94.4 | 89.4 | 102 | 94.3 | 93.8 | 93.1 | 105
COc1ccc(-c2cc(=O)c3c(O)c(OC)c(O)cc3o2)cc1OC [Eupatilin] | 101% and 99.5% | 97 | 92.3 | 98.2 | 48.7 | 60.2 | 69.4 | 71.2
COc1cc(Br)c(Nc2nc(-c3c(C)nc4ncccn34)cs2)c(Br)c1 | 20.6% and 23.8% | 24 | 14.7 | 19.2 | 16 | 10.7 | 2.76 | 8.07
C/C(=C\CO)CCC[C@H](C)CCC[C@H](C)CCCC(C)C [Phytol] | 97% and 93.1% | 96 | 89.1 | 103 | 85.5 | 92.6 | 80.5 | 82.6

SMILES | cell viability (K562; SRSF2 genotype: SRSF2 P95H/wt) | cell viability (K562; SRSF2 genotype: SRSF2 wt/wt) [%] | cell viability (MARIMO; SRSF2 genotype: SRSF2 P95H/wt) [%] | cell viability (MARIMO; SRSF2 genotype: SRSF2 wt/wt) [%] | cell viability (MOLM14; SRSF2 genotype: SRSF2 P95H/wt) [%] | cell viability (MOLM14; SRSF2 genotype: SRSF2 wt/wt) [%] | cell viability (OCI-AML2; SRSF2 genotype: P95H/wt) [%] | cell viability (OCI-AML2; SRSF2 genotype: wt/wt) [%]
CCCNC(=O)C1OC1C(=O)NC(C(=O)N1CCCC1C(=O)OC)C(C)CC (stereo unspecified) [CA-074 methyl ester (CA-074 Me)] | 76.9% and 62.3% | 70.2 | 66 | 90.1 | 18.2 | 11.8 | 25.6 | 24.1
CC(=O)OC(C)(C)CCC(=O)[C@](C)(O)[C@H]1[C@H](O)C[C@@]2(C)[C@@H]3CC=C4[C@@H](C[C@H](O)[C@@H](O)C4(C)C)[C@]3(C)C(=O)C[C@]12C [Curcurbitacin IIA] | 67.7% and 75.2% | 77.4 | 80.9 | 87.6 | 34.7 | 22.4 | 21.4 | 28.8
CCOC(=O)C1=C[C@@H](OC(CC)CC)[C@H](NC(C)=O)[C@@H](N)C1 [Oseltamivir Phosphate] | 103% and 105% | 104 | 102 | 106 | 110 | 109 | 110 | 104
CCN(CC)CCOC(=O)C(c1ccccc1)c1ccccc1 [Adiphenine HCl] | 97.9% and 89.7% | 85.9 | 85.1 | 96.3 | 89 | 94.3 | 92.4 | 81.1
COc1ccc(-c2ccc3ncc4c(c3c2)n(-c2ccc(N3CCNCC3)c(C(F)(F)F)c2)c(=O)n4C)cn1 | 0.26% and 0.21% | 0.16 | 0.25 | 0.28 | 0.18 | 0.18 | 0.11 | 0.16
CC(C)(C)C(=O)Oc1ccc(S(=O)(=O)Nc2ccccc2C(=O)NCC(=O)O)cc1 [Sivelestat sodium tetrahydrate] | 101% and 94.9% | 102 | 96.7 | 102 | 106 | 100 | 96.5 | 99.2
CCCCC1=NC2(CCCC2)C(=O)N1Cc1ccc(-c2ccccc2-c2nnn[nH]2)cc1 [Irbesartan (Avapro)] | 85.5% and 88.8% | 86.3 | 88.7 | 101 | 90 | 85.5 | 95.7 | 94.1
Cc1[nH]c(/C=C2\C(=O)Nc3ccc(S(=O)(=O)N(C)c4cccc(Cl)c4)cc32)c(C)c1C(=O)N1CCN(C)CC1 | 62.4% and 64.8% | 80.7 | 50.9 | 53.2 | 0.26 | 64.6 | 0.09 | 0.12
CCC1(c2c[nH]cn2)Cc2ccccc2C1 [Atipamezole] | 82.9% and 78.3% | 81.6 | 83.2 | 85.9 | 78.9 | 88.9 | 90 | 89.7
COc1cccc(-n2c(=O)[nH]c3cc(Cl)n(-c4ccc(-c5cccc(OC)c5O)cc4)c3c2=O)c1 | 91.6% and 97.4% | 93 | 108 | 117 | 107 | 102 | 95.8 | 97.3
C=CC(=O)N1CC(=Cc2ccc([N+](=O)[O-])cc2)C(=O)C(=Cc2ccc([N+](=O)[O-])cc2)C1 | 15.9% and 2.27% | 9.63 | 3.16 | 1.15 | 0.72 | 0.74 | 2.08 | 1.27
NCCCC[C@@H]1NC(=O)[C@@H](Cc2ccc(O)cc2)NC(=O)[C@H](CC(=O)O)NC(=O)CNC(=O)[C@H](CCCN=C(N)N)NC1=O [Cyclo(RGDyK)] | 93.8% and 88.5% | 89.8 | 92.8 | 96.9 | 91.3 | 90.9 | 94.8 | 93.9
Cc1ccc(NC(=O)c2ccc(CN3CC[C@H](N(C)C)C3)c(C(F)(F)F)c2)cc1Nc1nccc(-c2cncnc2)n1 [Bafetinib (INNO-406)] | 1.12% and 1.27% | 4.57 | 54.6 | 43.2 | 49.9 | 49 | 23.6 | 30.4
Clc1ccc(C(Cn2ccnc2)OCc2ccsc2Cl)c(Cl)c1 (stereo unspecified) [Tioconazole] | 69.5% and 76.7% | 71.6 | 69.7 | 71.2 | 62.4 | 69.5 | 59.9 | 63.1
CCn1c(C(=O)N(C2CC2)C2CC2)cc2c3c(ncn3C)c(Nc3cc(C)n(C)n3)nc21 | 103% | 108 | 108 | 102 | 41.6 | 38.5 | 43 | 57.1
CC(C(=O)O)c1cccc(Oc2ccccc2)c1 (stereo unspecified) [Fenoprofen calcium hydrate] | 95.1% and 104% | 99.4 | 103 | 101 | 95.1 | 102 | 106 | 103
CC1=C(C(=O)Nc2cc3cn[nH]c3cc2F)C(c2ccc(C(F)(F)F)cc2)CC(=O)N1 (stereo unspecified) | 99.9% and 96.7% | 95.3 | 89.1 | 98.6 | 36.8 | 91.7 | 23.6 | 42.9
CN(C)CCc1c[nH]c2ccc(CS(=O)(=O)N3CCCC3)cc12 [Almotriptan malate (Axert)] | 101% and 87% | 91 | 84.3 | 101 | 96.9 | 95.9 | 99.2 | 87.6
CO[C@@H]1[C@H](OC(=O)/C=C/C=C/C=C/C=C/C(=O)O)CC[C@]2(CO2)[C@H]1[C@@]1(C)O[C@@H]1CC=C(C)C [Fumagillin] | 77.1% and 77.5% | 72.3 | 51.5 | 69.4 | 50.9 | 50.5 | 72.4 | 63
C=CCc1cc(OC)c(OC)c(OC)c1 [Elemicin] | 106% and 105% | 113 | 111 | 104 | 105 | 109 | 109 | 123
Nc1ccn([C@@H]2O[C@H](CO)[C@@H](O)[C@H]2O)c(=O)n1 [Cytidine] | 101% and 86.3% | 84.4 | 82.5 | 89.9 | 81 | 89.2 | 82.5 | 86.6
COC(=O)c1ccc(O)c(C(=O)OC)c1 [Dimetghyl 4-Hydroxyisophthalate] | 100% and 93.1% | 99.4 | 95.2 | 98.7 | 97.3 | 100 | 90 | 96.6
COc1c/c(=C2\C=c3ccccc3=N2)[nH]/c1=C\c1[nH]c(C)cc1C [Obatoclax mesylate (GX15-070)] | 2.96% and 5.97% | 9.27 | 23.4 | 23.6 | 6.74 | 7.58 | 2.7 | 13.3

Reference: the supplement of paper PMC10981050
